Rows were chosen to be rich in hits. Some 9.2% of all compounds tested hit in one or more screens of this group.
FLuc counter: inhibits or activates purified firefly luciferase, miR-21 counter-screen. actives 6.9% (n = 360,000). Potency, µM (series often up to 57.5 µM), without a hit: at the highest dose activity change, negative = inhibition, hits mostly inhibitors. P08659. purified FLuc, Km substrates, luminescence inhibition. AID 588342;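 note: plate controls were vehicle for no effect and reference inhibitor for full effect; nearly all actives have a fitted effect of over 55% in size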
Target sequence (P08659 whole entry, looked up): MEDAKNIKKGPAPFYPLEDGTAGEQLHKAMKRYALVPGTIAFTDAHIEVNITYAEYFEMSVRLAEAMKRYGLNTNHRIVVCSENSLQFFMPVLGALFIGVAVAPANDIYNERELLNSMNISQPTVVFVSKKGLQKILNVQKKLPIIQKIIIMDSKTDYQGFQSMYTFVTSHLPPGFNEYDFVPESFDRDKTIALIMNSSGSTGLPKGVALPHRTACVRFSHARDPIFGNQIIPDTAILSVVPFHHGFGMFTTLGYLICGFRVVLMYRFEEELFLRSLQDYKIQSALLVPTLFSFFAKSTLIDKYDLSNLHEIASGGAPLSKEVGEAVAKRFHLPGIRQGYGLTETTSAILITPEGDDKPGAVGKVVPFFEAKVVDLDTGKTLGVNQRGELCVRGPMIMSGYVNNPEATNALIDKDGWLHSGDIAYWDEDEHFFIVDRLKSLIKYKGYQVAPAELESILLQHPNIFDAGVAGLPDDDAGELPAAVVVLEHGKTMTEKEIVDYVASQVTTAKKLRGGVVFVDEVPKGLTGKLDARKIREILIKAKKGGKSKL
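Biochemical qHTS of compounds, final roughly 60 µM downward over six points, against 10 nM purified firefly luciferase using Km concentrations of substrates (10 uM D-luciferin, 10 uM ATP) in Tris acetate pH 7.5 buffer; luminescence output.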
ELG1 genotox: inducers of genotoxicity in HEK293T ELG1-luciferase cells. HEK293T ELG1-luciferase reporter, luminescence, 16 h. Potency, µM (series often up to 46 µM), inactives show top-dose activity change, positive = activation, most hits filed as activators. actives 1.3% (n = 330,000); note: % of control where 0% means no effect; nearly all actives have a fitted effect of over 60% in size
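HEK293T cells expressing luciferase-tagged ELG1 were exposed to compound or DMSO vehicle for 16 hr at 37 °C and 5% CO2. Luciferase activity was then measured with ONE-Glo after 30 min at room temperature.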
SMN2 splice up: enhancers of SMN2 splice variant expression. HEK293 SMN2-luciferase splicing reporter, luminescence, 30-36 h. Potency, µM (titrated, usually from 46.1 µM), inactives show top-dose activity change, positive = activation, hits mostly activators. actives 2.8% (n = 210,000); note: % of control where 0% means no effect; nearly all actives have a fitted effect of over 55% in size
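HEK293 cells carry an SMN2 minigene-luciferase reporter in which exon 7 inclusion puts luciferase in frame. Cells were seeded at 2000 cells/well, attached for 10-12 hours, then exposed to compounds for 30-36 hours at 37C before ONE-Glo luminescence.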
ELG1 repair inh: ELG1-dependent DNA repair inhibition; HEK293T ELG1-luciferase reporter, luminescence, 16 h; DNA damage induced by 5-fluorouridine; Potency, µM (doses to about 46.1 µM), for the others: at the top dose activity change, negative = inhibition, actives largely listed as inhibitors; actives 2.3% (n = 330,000); AID 504467; note: % is set by controls: 0 for no effect and ±100 for the full control effect; nearly all actives have a fitted effect of over 55% in size
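Reporter activity after DNA damage by 5-fluorouridine is monitored. Compound-treated cells incubate 16 hr at 37 °C, then ONE-Glo is added for 30 min before luminescence reading.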
Rab9 promoter act: Rab9 promoter activation | Huh7 Rab9 promoter-luciferase reporter, luminescence, 24 h | Potency, µM (series often up to 9.22 µM), without a hit: top-dose activation, negative = inhibition, usual class: activators | actives 2.8% (n = 320,000) | AID 485297; note: % of control where 0% means no effect; nearly all actives have a fitted effect of over 60% in size
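Huh7 reporter line, Rab9 promoter upstream of luciferase. Compound exposure 24 h at 37 °C in reduced-serum medium with 10% FBS. Read-out: luminescence.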
NPC1 promoter act: activates the NPC1 promoter; actives 2.4% (n = 320,000); Huh7 NPC1 promoter luciferase reporter, 24 h; Potency, µM (series often up to 9.22 µM), without a hit: at the highest dose activation, actives largely listed as activators; note: % of control where 0% means no effect; nearly all actives have a fitted effect of over 60% in size
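Stable NPC1-promoter luciferase Huh7 line; cpd (DMSO) 24 h, 37 °C, 5% CO2; Amplite luciferase reagent 10 min RT; luminescence readout. qHTS format.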
Active calls of the source: *; u = inconclusive; x = not tested or not shown; [ ] = remark or other dose. Calls come from the whole dose curve; as a rule, active = well fitted curve in the direction sought with a large enough effect; inconclusive = small, poorly fitted or top-dose-only effect, or another doubt; inactive = no such curve, though single readings can be large; an effect the other way counts as inactive or inconclusive. Potency is the fitted concentration of half-maximal effect.

SMILES | FLuc counter | ELG1 genotox | SMN2 splice up | ELG1 repair inh | Rab9 promoter act | NPC1 promoter act
Cc1ccc2nc(SCn3nnc4ccccc4c3=O)[nH]c2c1 | 4.8µM* | u | 2.8µM* | u | 1.8µM* | 2.5µM*
Cc1ccc(NC(=O)Nc2ccccc2)cc1[N+](=O)[O-] | 8.5µM* | -1% | 13µM* | u | u | u
Oc1c(C(c2ccc(F)cc2)N2CCOCC2)sc2nc(-c3ccco3)nn12 (centres undefined) | -13% | x | x | x | x | x
N#Cc1ccccc1N=Cc1ccc(Br)cc1 | 1.5µM* | 3% | -2% | u | 0% | 0%
COc1ccc(-c2ccc(SCC(=O)Nc3cc(C)on3)nn2)cc1OC | -8%[2.3 µM] | 1% | x | 0% | u | 11%
CN(C(=O)c1ccc2ccccc2c1)c1ccccn1 | -2% | 12% | x | 18% | 14% | -1%
O=C(N/N=C/c1ccncc1)c1cc2ccccc2o1 | 21µM* | 2% | 14% | 0% | -2% | -3%
Cc1ccc(OCc2nc3ccccc3n2CCOc2ccc(Cl)cc2)cc1 | -20% | x | -13% | x | x | x
Cc1c(CCC(=O)NCCCCCC(=O)O)c(=O)oc2c(C)c3oc4c(c3cc12)CCCC4 | u | 4% | x | -1% | -3% | 1%
O=C(c1ccc2c(=O)n(-c3ccccc3)c(=S)[nH]c2c1)N1CCCCC1 | -1% | -5% | -69% | 3.3µM* | -24% | -26%
Cc1ccc(C)c(N(C(=O)c2ccco2)C(C(=O)NC2CCCC2)c2ccco2)c1 (centres undefined) | 4% | 2% | x | -2% | 1% | -2%
COc1ccc(CN2CCc3c(c(=O)n4ncc(C(=O)N5CCN(c6ccccc6OC)CC5)c4n3C)C2)cc1 | -17% | x | x | x | x | x
Cc1cccc(Nc2ccc(NCc3ccccc3)nn2)c1 | 15µM* | 1% | 19% | u | u | u
CC(=O)c1cccc(NC(=O)NCc2ccccn2)c1 | 9.5µM* | 9.2µM* | 16µM* | u | u | u
CC(=O)Nc1ccc(SCc2ncc(-c3ccccc3)o2)cc1 | 13µM* | u | x | u | 0.71µM* | 1.4µM*
Cc1cc(NC(C)c2ccccc2)n2ncc(-c3ccccc3)c2n1 (centres undefined) | 12µM* | u | x | u | 4µM* | 2.5µM*
O=C(Nc1ncc(Cl)cn1)c1cccs1 | u | u | 23% | u | 43% | 27%
CC(C)CCNC(=O)C1CC(c2cccc([N+](=O)[O-])c2)=NO1 (centres undefined) | 0% | 3% | -17% | 9% | 9% | 3%
C/C(=C/C(=O)Nc1cccc(F)c1)N1CCCC1 | -2% | 1% | 3% | 8% | -5% | -10%
COc1ccc(NC(=O)CN2CCN(CC(=O)Nc3ccccc3Cl)CC2)cc1Cl | -2% | -13% | -17% | u | -1% | -5%
Cn1nccc1NS(=O)(=O)c1ccc(NC(=O)C(F)(F)F)cc1 | 2% | 1% | x | 3% | 1% | -3%
C=CCN1C(=O)/C(=C/c2ccsc2)SC1=S | 7% | 1% | -67% | -7% | 2% | -2%
O=C(Nc1ccc(N2CCCCC2)cc1)c1ccccc1 | 1.9µM* | u | 1.4µM* | u | 0.28µM* | 0.4µM*
O=C(c1ccc2c(=O)n(-c3ccccc3)c(=S)[nH]c2c1)N1CCN(c2ccccc2)CC1 | x | -6% | x | u | -1% | -3%
O=C(NC1CCCCC1)c1n[nH]c2c1CCCCC2 | 0.38µM* | u | x | u | 0.089µM* | u
SMILES | FLuc counter | ELG1 genotox | SMN2 splice up | ELG1 repair inh | Rab9 promoter act | NPC1 promoter act
C[C@H]1[C@H](C)CC[C@]2(C(=O)O)CC[C@]3(C)C(=CC[C@H]4[C@]3(C)C[C@@H](O)C3[C@](C)(CO)[C@H](O)[C@@H](O)C[C@]34C)[C@H]12 (some centres undefined) | x | x | -7%[9.22 µM] | x | x | x
Fc1ccccc1N=C1NN=C(c2ccccc2)CS1 | 13µM* | u | 13µM* | u | u | 2.5µM*
c1ccc(-c2nnc3sc(-c4csc5c4CCCC5)nn23)cc1 | 15µM* | 10% | u | u | 17% | 14%
COc1ccc(NC(=O)Nc2cc(C)ccc2OC)cc1 | u | 21% | -10% | u | -5% | 0%
COc1ccc(-n2nc(C(=O)Nc3ccc(Cl)cn3)c3c4ccccc4n(C)c3c2=O)cc1 | 0% | x | 2% | x | x | x
COc1ccc(NC(=O)Nc2cccc3c2O[C@H](CN(C)S(=O)(=O)c2ccccc2)[C@@H](C)CN([C@H](C)CO)C3=O)cc1 | x | 0% | x | -17% | x | x
COc1ccc(N2CCN(c3ncccc3-c3nc(-c4ccccc4C)no3)CC2)cc1 | 15µM* | x | x | x | x | x
CCOC(=O)CN1C(=O)S/C(=C\c2ccc3c(c2)OCO3)C1=O | 21µM* | 11% | x | 25% | -4% | 5%
CN(C)c1cnn(-c2ccccc2)c(=O)c1Cl | u | 16% | 21% | u | 13% | 13%
C=CCn1c(SCCOc2ccccc2)nnc1C(C)NC(=O)c1ccccc1 (centres undefined) | -1% | 0% | -1% | -5% | -1% | 0%
Nc1nc2ccc(Oc3ccccc3)cc2s1 | 8.5µM* | 8.2µM* | u | u | 4µM* | 2.8µM*
O=C(N1CCOCC1)C1(c2ccccc2)CCCCC1 | 2% | 1% | 32µM* | 17% | -10% | 0%
CC(C)Cc1nc2oc3c(NCC(C)O)ncnc3c2c2c1CCCC2 (centres undefined) | u | -7% | x | 15µM* | 7% | -4%
O=C1N=c2ccccc2=C1c1sc(Nc2cccc(O)c2)nc1O | 19µM* | 16% | x | 20% | 5% | 15%
O=C(NCCSc1c[nH]c2ccccc12)c1ccc(Cl)cc1 | -14% | x | -17% | x | x | x
COc1cc(OC)cc(-c2cc3nc(C)c(CCC(=O)NC(C)CCc4ccco4)c(C)n3n2)c1 (centres undefined) | 1% | -23% | -16% | 13µM* | 7% | -4%
O=C(O)c1ccc(/C=C/c2nc3sc4c(c3c(=O)[nH]2)CCC4)cc1 | 19µM* | 3% | -13% | -5% | 13% | 5%
CC(=O)NC12CC3CC(C1)CC(C(=O)OCC(=O)c1ccc4c(c1)OCCO4)(C3)C2 | 0.24µM* | u | -2% | u | 0.1µM* | 0.5µM*
O=C(NCC1CCCO1)c1ccc2nc(N3CCCCC3)sc2c1 (centres undefined) | 17µM* | u | 0% | u | u | 2µM*
